# Source: PubChem
# NSD2 HMT inh: blocks human histone methyltransferase NSD2; inhibition, % at 12.5 µM; O96028; actives 0.54% (n = 310,000); NSD2 peptide methylation, AlphaScreen, 120 min; AID 743445; in the data active = inhibition above about 50%
# ATG4B inh: ATG4B (human) cysteine protease inhibition; ATG4B cleavage of LC3-PLA2, NBD-HPC fluorescence, 1 h; inhibition, % at 8.33 µM; actives 0.51% (n = 340,000); in the data active = inhibition above about 40%
# DSG3 Ab inh: inhibitors of pemphigus antibody binding to human desmoglein-3; DSG3-coupled beads, scFv-anti-DSG3-GFP binding, flow cytometry; active compounds read low; binding (percent of control), % at 10 µM; actives 0.48% (n = 310,000);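 active = binding more than 3 SD below its plate's average and above zero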;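 note: hits lower antibody fragment binding to DSG3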
# Target sequence (P32926 whole entry, looked up, the tested form may be a part): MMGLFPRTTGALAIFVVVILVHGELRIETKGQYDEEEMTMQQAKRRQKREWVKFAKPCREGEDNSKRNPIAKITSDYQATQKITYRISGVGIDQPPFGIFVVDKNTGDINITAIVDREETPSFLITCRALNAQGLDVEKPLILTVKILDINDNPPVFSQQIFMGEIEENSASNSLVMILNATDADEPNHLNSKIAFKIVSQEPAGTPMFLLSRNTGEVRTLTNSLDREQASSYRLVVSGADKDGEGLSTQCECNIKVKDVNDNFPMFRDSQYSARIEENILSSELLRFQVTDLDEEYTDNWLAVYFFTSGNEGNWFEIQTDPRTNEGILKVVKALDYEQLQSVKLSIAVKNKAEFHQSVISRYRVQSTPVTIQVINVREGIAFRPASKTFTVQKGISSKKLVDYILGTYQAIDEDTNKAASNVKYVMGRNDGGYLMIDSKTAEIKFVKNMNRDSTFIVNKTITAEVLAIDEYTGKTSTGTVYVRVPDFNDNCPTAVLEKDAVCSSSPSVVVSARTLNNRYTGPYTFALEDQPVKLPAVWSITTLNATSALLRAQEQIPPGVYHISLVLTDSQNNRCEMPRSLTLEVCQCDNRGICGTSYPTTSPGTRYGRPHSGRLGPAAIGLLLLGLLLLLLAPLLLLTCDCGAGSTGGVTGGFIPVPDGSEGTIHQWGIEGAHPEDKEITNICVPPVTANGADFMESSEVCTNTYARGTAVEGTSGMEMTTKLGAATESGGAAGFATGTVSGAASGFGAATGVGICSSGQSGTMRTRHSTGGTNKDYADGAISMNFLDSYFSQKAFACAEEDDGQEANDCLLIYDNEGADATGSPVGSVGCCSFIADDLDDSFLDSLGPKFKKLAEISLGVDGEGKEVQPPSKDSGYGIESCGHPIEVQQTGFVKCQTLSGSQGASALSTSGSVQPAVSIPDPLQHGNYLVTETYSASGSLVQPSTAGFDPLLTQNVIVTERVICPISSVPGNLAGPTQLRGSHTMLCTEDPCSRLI
# CaV13 ICDI inh: Disruptors of the CACNA1D IQ motif to Ca2+-dependent inactivation inhibitor domain association, primary screening, Förster resonance energy transfer in intact living …. HEK cells, CFP/YFP FRET ICDI-IQ, plate reader, 10 min; percent FRET-ratio fall versus neutral wells. inhibition, % at 12.3 µM. actives 0.098% (n = 340,000);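 active = mean replicate inhibition of at least 30% and at least 1% of replicates passing that level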;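 note: 0% = median of the neutral control wells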
# Vif inh: HIV Vif inhibition; HEK293T cells, Vif self-association by quenched fluorescence, imaging, 24 h; inhibition, % at 7.49 µM; actives 0.35% (n = 340,000); in the data active = inhibition above about 50%, passing the limit was not always enough
# N-glyco inh: N-linked glycosylation inhibition | D54 ERlucT glycosylation luciferase reporter, 24 h; percent of 100 nM tunicamycin response | reporter increase, % at 12.5 µM | actives 0.23% (n = 360,000) | AID 588692;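 active = mean luciferase reporter signal, scaled so untreated is 0 and the glycosylation-blocking control 100, at or above a set limit in every replicate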;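 note: luciferase carries N-glycosylation sites so blocking glycosylation raises the light; 0% = median of neutral control wells and 100% = median of 100 nM tunicamycin wells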
# Alpha artifact: AlphaScreen assay artifact in NSD2 counter-screen; shares compounds with NSD2 HMT inh; AlphaScreen artifact counterscreen, preloaded methylated H4 peptide; AC35, µM (highest dose often 10 µM), inactives show at the highest dose activity change, negative = signal loss; actives 9.4% (n = 1,500); AID 1053174; call rule not given here
# The depositor's hits bear a star; x = no result given. Rows were chosen to be rich in hits. Some 1.9% of all compounds tested hit in one or more screens of this group.
SMILES,NSD2 HMT inh,ATG4B inh,DSG3 Ab inh,CaV13 ICDI inh,Vif inh,N-glyco inh,Alpha artifact
COc1ccc(CCNCCC(c2ccccc2)c2ccccc2)cc1OC,45,x,101,-5,6,2,x
O=C(O)CC(C(=O)O)N1C(=O)/C(=C/c2ccc(-c3nc4ccccc4s3)o2)SC1=S (stereo not drawn),67*,68*,102,-7,2,1,-6%
COc1ccc(C(O)(C(=O)NNc2ccc(C)cc2)c2cccs2)cc1 (stereo not drawn),1,-1,104,x,1,4,x
Cc1ccnc(-n2c(CCN3C(=O)c4ccccc4C3=O)nc3ccccc3c2=O)c1,52*,-18,102,-5,0,1,-1%
COc1ccc2nc3cccc(OC)c3nc2c1,101*,-9,98,-10,13,10,-1%
COCCNc1c2c(nc3ccccc13)CCC2,1,0,117,-5,-4,2,x
c1ccc(-c2nc(N3CCOCC3)c3ccccc3n2)nc1,64*,-14,x,-4,-4,-1,-7%
O=C(NCC1CCCO1)C(=O)N/N=C\c1ccc2c(c1)OCO2 (stereo not drawn),-3,10,104,-1,-6,3,x
CCNc1ccccc(C(=O)/C=C/c2ccc3c(c2)OCO3)c1=O,66*,8,101,x,2,1,-5%
CCN(CC)CCNC(=S)Nc1ccc2nc(N3CCCC3)cc(C)c2c1,66*,2,75,-5,2,3,-4%
Cc1ccc(NCC(=O)c2ccccc2)cc1Cl,0,4,104,-4,-6,-1,x
O=c1c2ccccc2nc(-c2cccc(Cl)c2)n1O,-4,-2,106,-4,1,2,x
COc1cccc(CNC(=O)CCNS(=O)(=O)c2ccc3[nH]c(=O)oc3c2)c1,0,7,109,x,-4,1,x
O=C(CNc1ccc(F)cc1)N/N=C/c1c(O)ccc2ccccc12,70*,-24,93,-27,-3,-5,1%
O=C(O)C1CCCCC1C(=O)NCCc1cccc(Cl)c1 (stereo not drawn),2,0,102,-6,16,2,x
CCOc1ccc2nc(Cl)c(/C=C/C(=O)c3ccco3)cc2c1,7,0,x,-5,-2,10,x
O=C(Cc1ccccc1)NC1(O)C(=O)c2ccccc2C1=O,101*,-5,92,-4,x,0,2%
Cc1c(N2C(=O)/C(=C3/C(=O)N(C)c4ccccc43)SC2=S)c(=O)n(-c2ccccc2)n1C,-1,2,91,-10,x,2,x
O=C1C(Cl)=C(NCCc2ccccc2)C(=O)N1CCc1ccccc1,1,23,94,-8,-5,-3,x
COc1ccc(OC)c(C2=NOC(C(=O)NCC3CCCO3)C2)c1 (stereo not drawn),0,-1,102,-9,0,0,x
Cc1ccc(OCCCC(=O)Nc2ccccc2C(F)(F)F)cc1,54*,0,99,x,7,0,0%
O=C(O)c1ccc(NN=Cc2cc(=O)[nH]c(=O)[nH]2)cc1,0,-2,93,-11,18,3,x
Cc1csc(NC(=O)/C=C/c2ccc(C)o2)n1,-1,-4,120,-3,-1,3,x
O=C(/C=C/c1ccc(O)c(O)c1)OC1C(O)CC(OC(=O)/C=C/c2ccc(O)c(O)c2)(C(=O)O)CC1O (stereo not drawn),66*,-1,93,-5,-11,3,-11%
O=C(O)c1ccc(-n2cccc2/C=N\NC(=O)c2cc3cc(Br)ccc3o2)cc1,58*,-3,87,-2,2,1,-17%
SMILES,NSD2 HMT inh,ATG4B inh,DSG3 Ab inh,CaV13 ICDI inh,Vif inh,N-glyco inh,Alpha artifact
CCOC(=O)Nc1ccc(=O)n(Cc2c(Cl)cccc2Cl)c1,85*,1,109,-5,-5,-1,-4%
CN(C)CCC(=O)N1C/C(=C/c2ccccc2)C(=O)/C(=C\c2ccccc2)C1,50*,17,102,-6,7,-14,-7%
O=C1CCCCCC[C@@H](O)[C@H](O)C[C@H](c2ccccc2)O1,x,x,x,-10,x,x,x
COc1ccc(-c2cn[nH]c2N)cc1,63*,-4,113,x,0,0,-3%
Cc1ccc(C(=O)Nc2ncc(C)s2)o1,1,-4,105,-8,-5,-5,x
O=C1ON=C(c2ccccc2)/C1=C/c1ccccc1,0,9,117,3,5,0,x
CC1CC(C)CN(C(=O)C2CCN(S(=O)(=O)c3cccs3)CC2)C1 (stereo not drawn),50*,4,96,-3,17,-2,-2%
CN(CC(=O)Nc1ccccc1Br)CC(=O)Nc1ccccc1-c1ccccc1,-1,8,104,-4,-6,1,x
C=CCn1cccc(/C=C/C(=O)c2ccc(C(C)(C)C)cc2)c1=S,1,0,99,-6,x,24,x
O=C(/C=C/[C@H]1O[C@@H](n2cnc3c(NC(=O)c4ccccc4)ncnc32)[C@H](O)[C@@H]1O)NCCc1c[nH]c2ccccc12,x,x,x,-5,x,2,x
Cc1cc(C)c2sc(N(CCN(C)C)C(=O)CCS(=O)(=O)c3ccccc3)nc2c1,1,-2,104,-7,-6,-2,x
O=C1C=C(c2cc3ccccc3s2)C[C@@H](c2ccc(Cl)cc2)C1,x,1,94,-11,-2,7,x
Cn1c(SCc2ccccc2C#N)nc2ccccc2c1=O,100*,10,108,-2,11,-3,-2%
COc1ccc(NC(=O)CCC(=O)N/N=C/c2ccncc2)cc1,11,4,101,-4,1,2,x
Cc1nc(SCC(=O)N2c3ccccc3NC(=O)CC2C)c2c(C)c(C)sc2n1 (stereo not drawn),6,27,104,-7,-14,-1,x
O=C1C(Cl)=C(NCCc2ccccc2)C(=O)c2ccccc21,81*,-2,x,-10,35,2,-18%
Cc1noc(C)c1NC(=O)N(C)C[C@H]1OCc2cnnn2CCCC(=O)N([C@H](C)CO)C[C@H]1C,x,x,x,-3,6,2,x
